{
  "source": "PubChem BioAssay (NCI)",
  "note": "About 83,000 compounds went through this panel and 20% of them were active in at least one assay; those are over-represented in the sample as a whole.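 Testing used 96-well plates and a 48-hour single-concentration exposure. Example: -40 means 40% of the starting cells died.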 Unmarked numbers belong to inactive results. Calls of active or inactive are those of the source.",
  "data": [
    {"tested_on": "PC-3 prostate", "experiment": "NCI-60 one-dose screen, 48 h (100 = growth as untreated, 0 = no growth, -100 = all killed)", "details": "10 µM unless noted", "description": "Growth inhibition of the PC-3 human tumor cell line is measured as a screen for anti-cancer activity. Cells are grown in 96 well plates and exposed to the test compound for 48 hours. Compounds are tested at a single concentration, which is 10^-5 M for most compounds. The reported endpoint is percent growth (GI% or GIPRCNT), where numbers from 0 - 100% represent growth inhibition, and numbers from -100% - 0 represent cell death. For example, a value of 40 represents 60% growth inhibition. A value of 0 means no net growth occurred over the course of the experiment. A value of -40 indicates 40% of cells at the beginning of the experiment died by the end of the experiment. A value of -100 means all cells are dead at the end of the experiment.\nNCI-60 Human Tumor Cell Lines Screen was performed using the standard one-dose NCI protocol, which is described in more detail at https://dtp.cancer.gov/discovery_development/nci-60/default.htm.\nCompounds with GIPRCNT values below 10 were considered active. Activity score was based on GIPRCNT using the following formula: […]\nScore is 0 for GIPRCNT values of 100 or above, 50 for GIPRCNT values of 0, and 100 for GIPRCNT values of -100.", "values": [
      {"smiles": "CC(=O)OC1CC2CCC1(C)C2(C)C", "note": "(stereo not given)", "growth": "93.2%"},
      {"smiles": "CCC(=O)c1cc([N+](=O)[O-])c(Br)s1", "growth": "101%"},
      {"smiles": "C[n+]1ccccc1C[n+]1ccccc1", "growth": "91.4%"},
      {"smiles": "N#C/C(=N\\Nc1ccc(Cl)cc1)C(=O)C1CC1", "growth": "54.3%"},
      {"smiles": "O=C(OC12CC3CC(CC(C3)C1)C2)c1ccc(NCc2cc(O)ccc2O)cc1", "growth": "-16.5% (active)"},
      {"smiles": "CCCN(CCC)C(=O)c1ccc(C)cc1", "growth": "86.5%"},
      {"smiles": "O=C(/C(Cl)=N/O)c1ccc(-c2ccccc2)cc1", "growth": "98.6%"},
      {"smiles": "OC(c1cc(C23CC4CC(CC(C4)C2)C3)nc2c(Cl)cc(Cl)cc12)C1CCCCN1", "note": "(stereo not given)", "growth": "-84.5% (active)"},
      {"smiles": "CCOC(=O)C1=NN(c2ccccc2)C(=O)/C1=C\\N1C(=O)/C(=C/c2cccc(O)c2)SC1=S", "growth": "88%"},
      {"smiles": "N#CC(I)CS(=O)(=O)c1ccccc1", "note": "(stereo not given)", "growth": "90.8%"},
      {"smiles": "Nc1nc(N)c2cc(Sc3cccc(C(F)(F)F)c3)ccc2n1", "growth": "28.3%"},
      {"smiles": "CCCCCCCCCCCC[n+]1ccc(CCCCCCCCC)cc1", "growth": "-51.6% (active)"},
      {"smiles": "S=C(S)OCN1CCOCC1", "growth": "89.6%"},
      {"smiles": "Oc1ccc2c(c1)CCc1ccccc1-2", "growth": "99.2%"},
      {"smiles": "Cc1cc(C)c([I+]c2c(C)cc(C)cc2C)c(C)c1", "growth": "-16.7% (active)"},
      {"smiles": "COc1cc(/C=C/C(=O)CC(=O)/C=C/c2ccc(O)c(OC)c2)ccc1O", "growth": "36.8%"},
      {"smiles": "COc1ccc2nc3cc(Cl)ccc3c(NCCCCCN3CCCCC3)c2c1", "growth": "-45.3% (active)"},
      {"smiles": "O=C(CCl)N1c2ccccc2Sc2c1ccc1ccccc21", "growth": "70.6%"},
      {"smiles": "CC(C)(C)c1ccc(O)c(Br)c1", "growth": "101%"},
      {"smiles": "O=C1C=CC(=O)c2c(O)c(CO)c(CO)c(O)c21", "growth": "25.6%"},
      {"smiles": "CCCC[n+]1c(/C=C\\c2c(OC)cc(OC)cc2OC)ccc2ccccc21", "growth": "2.91% (active)"},
      {"smiles": "Cc1cc(C(N)=O)cc(C)c1C(=O)OCCCl", "growth": "96.8%"},
      {"smiles": "NC(=S)N/N=C/c1ncccc1O", "growth": "37%"},
      {"smiles": "CC1CC(C)(C)OB(OC(C)CC(C)(C)OB2OC(C)CC(C)(C)O2)O1", "note": "(stereo not given)", "growth": "97.5%"},
      {"smiles": "NNc1cccc([N+](=O)[O-])c1", "growth": "86.4%"},
      {"smiles": "COC1CC(C)C(OC)c2cc(O)cc(c2O)NC(=O)/C(C)=C/C=C\\C(C)C(OC(N)=O)/C(C)=C\\C(C)C1OC", "note": "(stereo not given)", "growth": "25.2%"},
      {"smiles": "O=[N+]([O-])c1cc(-c2ccccc2)c(O)c([N+](=O)[O-])c1", "growth": "78.3%"},
      {"smiles": "Oc1ccc(Cl)cc1Cc1cc(Cl)ccc1O", "growth": "23.9%"},
      {"smiles": "CC1(C)N=c2cc3c(cc2N1c1ccc(Cl)cc1)=Nc1ccccc1N3c1ccc(Cl)cc1", "growth": "7.55% (active)"},
      {"smiles": "Oc1ccccc1N=Cc1ccccc1", "growth": "36.5%"},
      {"smiles": "C(=N\\Nc1ccc2ccccc2n1)/c1ccccn1", "growth": "45.1%"},
      {"smiles": "O=Nc1ccc2ccccc2c1O", "growth": "44.9%"},
      {"smiles": "Fc1ccc(NCCS)cc1", "growth": "99.1%"},
      {"smiles": "CCCCCCCCCCCCN1C(C)=CS/C1=C\\C=C\\c1scc(C)[n+]1CCCCCCCCCCCC", "growth": "3.86% (active)"},
      {"smiles": "CC(C)N=C(N)/N=C(\\N)Nc1ccc2ccc3ccccc3c2c1", "growth": "-7.75% (active)"},
      {"smiles": "NCCCN(CCCN)CCCNCc1c2ccccc2c(CNCCCN(CCCN)CCCN)c2ccccc12", "growth": "90.8%"},
      {"smiles": "Oc1c(C(Nc2ccccc2)c2ccccc2)ccc2cccnc12", "note": "(stereo not given)", "growth": "28.9%"},
      {"smiles": "Cc1cc(I)nc2ccccc12", "growth": "96.8%"},
      {"smiles": "COc1cccc2c1C(=O)c1c(O)c3c(c(O)c1C2=O)C[C@@](O)(C(=O)CO)C[C@@H]3OC1CC(OC(C)=O)C(OC(C)=O)C(C)O1", "note": "(stereo not given in full)", "growth": "5.51% (active)"},
      {"smiles": "Cn1c(-c2ccccc2)c(/C=C/C2=[N+](C)c3ccccc3C2(C)C)c2ccccc21", "growth": "8.69% (active)"}
    ]}
  ]
}
